{"source": "PubChem BioAssay AID651784", "about": "(National Center for Advancing Translational Sciences (NCATS), 2012)", "note": "Inconclusive results are not listed. Active and inactive are the calls of the source. Calls follow the shape of the dose curve; as a rule, active = well fitted inhibition curve with a large enough effect; inconclusive = small, poorly fitted or top-dose-only effect; inactive = no such curve, though single readings can be large or run the other way. Potency is read from the fitted curve at half-maximal effect."}
{"assay": "Acumen qHTS Assay for Inhibitors of the mTORC1 Signaling Pathway in MEF (Tsc2-/-, p53-/-) Cells: Hit Validation;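 also: phospho-rpS6 Ser235/236 immunofluorescence normalized to propidium iodide cell count; nearly all actives have a fitted effect of over 65% in size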;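 as to activity change, negative = inhibition: cells exposed to compound for 24 hours; plate controls were DMSO for no effect and 7.5 nM rapamycin control for full effect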", "details": "Acumen imaging; activity change, negative = inhibition: at 37.3 µM (top of the series)", "units": {"activity change, negative = inhibition": "%"}}
{"smiles": "COc1cccc(-n2c(-c3ccco3)nc3c(cnn3-c3ccc(C)cc3)c2=O)c1", "activity change, negative = inhibition": 15.6}
{"smiles": "COc1ccc(OCC(=O)Nc2ccc3nn(-c4ccc(OC)cc4)nc3c2)cc1", "activity change, negative = inhibition": 11.1}
{"smiles": "CCN(C(=O)C(NS(=O)(=O)c1ccc(Br)s1)c1ccccc1)c1ccc(C)c(C)c1", "note": "(configuration not stated)", "activity change, negative = inhibition": -46.3}
{"smiles": "CCOC(=O)Cc1ccc(NC(=O)n2ncc3cc(Cl)ccc32)cc1", "Potency": "8.26 µM (active)"}
{"smiles": "CCOc1cc(CNc2ccc(O)cc2)cc(Cl)c1OCc1ccccc1", "activity change, negative = inhibition": -9.52}
{"smiles": "CCOc1ccccc1NC(=O)Cn1c(=O)n(CCC(=O)NCc2ccc3c(c2)OCO3)c(=O)c2ccccc21", "activity change, negative = inhibition": -23.6}
{"smiles": "N=c1n(CCN2CCCCC2)c2ccccc2n1CC(O)COc1ccc(Cl)cc1Cl", "note": "(configuration not stated)", "Potency": "5.21 µM (active)"}
{"smiles": "CCN1CCOC(=O)C1CC(=O)Nc1ccc(Br)cc1", "note": "(configuration not stated)", "activity change, negative = inhibition": -3.02}
{"smiles": "CCCS(=O)(=O)c1ncc(Cl)c(C(=O)N2CCN(c3ccc(OC)cc3)CC2)n1", "Potency": "7.36 µM (active)"}
{"smiles": "COc1ccc(CC(=O)Nc2sc3c(c2C(=O)Nc2cccc(C)c2)CCCCC3)cc1", "Potency": "4.14 µM (active)"}
{"smiles": "CCN1CCOC(=O)C1CC(=O)Nc1cc(Cl)ccc1C", "note": "(configuration not stated)", "activity change, negative = inhibition": -93.4}
{"smiles": "Cc1cccc(OCC(=O)Nc2ccc(-c3nc4cc(C)ccc4o3)c(O)c2)c1", "Potency": "6.56 µM (active)"}
{"smiles": "COc1ccc2cc(CNc3ccccc3)c(=O)n(CC(=O)Nc3ccc(C)cc3C)c2c1", "activity change, negative = inhibition": -44}
{"smiles": "Cc1c(C(=O)OC2CCC(C)CC2)[nH]c2c1C(=O)CC(c1ccc(F)cc1)C2", "note": "(configuration not stated)", "Potency": "1.04 µM (active)"}
{"smiles": "CCOc1cc(CNc2ccc(O)cc2)ccc1OCc1ccc(Cl)cc1", "activity change, negative = inhibition": -17.1}
{"smiles": "Cc1cccc(-n2cnc3cc(C(=O)NC4CCCCCC4)ccc32)c1", "Potency": "18.5 µM (active)"}
{"smiles": "CCCCC1CCC(C(=O)N2CC(=O)Nc3ccc(Cl)cc3C2c2ccc(F)cc2)CC1", "note": "(configuration not stated)", "activity change, negative = inhibition": -41.1}
{"smiles": "CCn1c(=O)sc2cc(NS(=O)(=O)c3ccc(F)c(C)c3)ccc21", "activity change, negative = inhibition": -28.9}
{"smiles": "CCC(C)S(=O)(=O)c1oc(-c2ccc(F)cc2)nc1S(=O)(=O)c1ccc(F)cc1", "note": "(configuration not stated)", "Potency": "1.31 µM (active)"}
{"smiles": "CC(C)OCCCn1c(=O)c2ccccc2n2c(-c3ccc(F)cc3)nnc12", "activity change, negative = inhibition": 17.3}
{"smiles": "COc1cc(C(=O)CC2(O)C(=O)N(Cc3ccccc3Cl)c3ccccc32)cc(OC)c1OC", "note": "(configuration not stated)", "activity change, negative = inhibition": -2.03}
{"smiles": "O=C(Nc1cccc(C(F)(F)F)c1)c1cnn(-c2cccc(F)c2)c1C1CCNCC1", "activity change, negative = inhibition": -13.8}
{"smiles": "NS(=O)(=O)c1cc(C(=O)O)c(NCc2ccco2)cc1Cl", "activity change, negative = inhibition": 34.6}
{"smiles": "COc1cccc(-n2c(-c3ccc(C)cc3)cc3c2CC(C)(C)CC3=O)c1", "activity change, negative = inhibition": -34.9}
{"smiles": "COc1cc(C(=O)N(CCCN(C)C)c2nc3c(OC)cccc3s2)cc(OC)c1OC", "activity change, negative = inhibition": 19.6}
{"smiles": "CCCCN(C)CCNC(=O)c1cc2c(=O)n(C)c3ccccc3c2n1C", "activity change, negative = inhibition": -0.172}
{"smiles": "CN1CCN(C2(CNC(=O)COc3ccc(C(C)(C)C)cc3)CCCCC2)CC1", "Potency": "14.7 µM (active)"}
{"smiles": "CC(=O)N1CCCc2cc(S(=O)(=O)N(Cc3ccccc3)C(C)C)ccc21", "activity change, negative = inhibition": -22.8}
{"smiles": "Cc1c(Cl)cccc1-c1ccc(C(=O)Nc2ccc3oc(-c4cccnc4)nc3c2)o1", "activity change, negative = inhibition": -39.9}
{"smiles": "CCNC(=O)c1c(NC(=O)c2nc(S(=O)(=O)CC)ncc2Cl)sc2c1CCCC2", "Potency": "1.31 µM (active)"}
{"smiles": "Cc1ccc(C(C)C)c(OCC(=O)Nc2cc(-c3nc4ccccc4[nH]3)ccc2C)c1", "activity change, negative = inhibition": -3.97}
{"smiles": "CCc1ccc(S(=O)(=O)N(C(=O)Oc2ccccc2)c2ccc3oc(C)c(C(=O)OC)c3c2)cc1", "activity change, negative = inhibition": -70.3}
{"smiles": "CS(=O)(=O)c1ncc(Cl)c(C(=O)N(Cc2ccc(Cl)cc2)Cc2ccco2)n1", "activity change, negative = inhibition": -102}
{"smiles": "O=S(=O)(c1cccc2cnccc12)N1CCCNCC1", "activity change, negative = inhibition": -7.7}
{"smiles": "CCN(CC)CCOC(=O)c1ccc(NC(=O)c2nn(-c3ccc(C)cc3)c(=O)c3c2c2ccccc2n3C)cc1", "Potency": "4.14 µM (active)"}
{"smiles": "CCc1ccc(NC(=O)C2CCCN(S(=O)(=O)c3cccc4cccnc34)C2)cc1", "note": "(configuration not stated)", "activity change, negative = inhibition": -7.11}
{"smiles": "CC(C)CS(=O)(=O)c1oc(-c2ccc(F)cc2)nc1S(=O)(=O)c1ccccc1", "activity change, negative = inhibition": -152}
